# Measured values taken from PubChem BioAssay AID1494158 (National Center for Advancing Translational Sciences (NCATS), 2020).
# Records with an inconclusive call do not appear. Values without a mark were called inactive. Activity calls are given as the source filed them. The call rests on the fitted dose curve.
# Experiment: VSV-G qHTS counterscreen for inhibitors of SARS-S pseudo-typed particle cell entry
# Details: VSV-G pseudotyped particle entry counterscreen, luciferase; series mostly up to 57.1 µM; activity, negative = inhibition: at the top concentration
SMILES,"activity, negative = inhibition [%]",Potency
CCc1c2c(nc3ccc(OC(=O)N4CCC(N5CCCCC5)CC4)cc13)-c1cc3c(c(=O)n1C2)COC(=O)[C@]3(O)CC,0,
COc1cc(NS(C)(=O)=O)ccc1Nc1c2ccccc2nc2ccccc12,,0.764 µM (active)
O=C1CCc2ccc(OCCCCN3CCN(c4cccc(Cl)c4Cl)CC3)cc2N1,,19.2 µM (active)
N#CC(c1ccc(Cl)cc1)c1c(Cl)cc(-n2ncc(=O)[nH]c2=O)cc1Cl (centres undefined),,10.8 µM (active)
Cc1cc(-n2c(=O)[nH]c(=O)n(C)c2=O)ccc1Oc1ccc(S(=O)(=O)C(F)(F)F)cc1,,19.2 µM (active)
COc1cccc2c1C(=O)c1c(O)c3c(c(O)c1C2=O)C[C@@](O)(C(=O)CO)C[C@@H]3O[C@H]1C[C@H](N)[C@@H](O)[C@H](C)O1,,4.82 µM (active)
COc1ccc2cc1Oc1ccc(cc1)C[C@H]1c3c(cc4c(c3Oc3cc5c(cc3OC)CCN(C)[C@@H]5C2)OCO4)CCN1C,,21.5 µM (active)
CC(C)OC(=O)OCOP(=O)(CO[C@H](C)Cn1cnc2c(N)ncnc21)OCOC(=O)OC(C)C,,0.0961 µM (active)
C=C1c2c(Cl)ccc(O)c2C(O)=C2C(=O)[C@@]3(O)C(O)=C(C(N)=O)C(=O)[C@@H](N(C)C)[C@@H]3[C@@H](O)[C@H]12,,15.2 µM (active)
CCCN1C[C@H](C)[C@@H](O)[C@](C)(O)[C@@H](CC)OC(=O)[C@H](C)[C@@H](O[C@H]2C[C@@](C)(OC)[C@@H](O)[C@H](C)O2)C(C)[C@@H](O[C@@H]2O[C@H](C)C[C@H](N(C)C)[C@H]2O)[C@](C)(O)C[C@H]1C (some centres undefined),-19.8,
CC(=O)[C@]1(O)Cc2c(O)c3c(c(O)c2[C@@H](O[C@H]2C[C@H](N)[C@H](O)[C@H](C)O2)C1)C(=O)c1ccccc1C3=O,,4.82 µM (active)
CCN(CC)CCNC(=O)c1c(C)[nH]c(/C=C2\C(=O)Nc3ccc(F)cc32)c1C,,17.1 µM (active)
CC(C)(C)c1ccc(C(=O)CCCN2CCC(OC(c3ccccc3)c3ccccc3)CC2)cc1,,27.1 µM (active)
Cc1oncc1C(=O)Nc1ccc(C(F)(F)F)cc1,0,
O=C(Nc1ccc([N+](=O)[O-])cc1Cl)c1cc(Cl)ccc1O,,0.482 µM (active)
N=C(N)c1ccc(OCCCCCOc2ccc(C(=N)N)cc2)cc1,,21.5 µM (active)
CCCCN=C(N)N=C(N)N,-7.93,

SMILES,"activity, negative = inhibition [%]",Potency
N/C(=N\N=C\c1ccc(Cl)cc1)N/N=C/c1ccc(Cl)cc1,,24.1 µM (active)
O=c1c(C2CC(c3ccc(-c4ccc(Br)cc4)cc3)Cc3ccccc32)c(O)sc2ccccc12 (centres undefined),,15.2 µM (active)
Cc1nnc2n1-c1sc(CCc3ccc(CC(C)C)cc3)cc1C(c1ccccc1Cl)=NC2C (centres undefined),,27.1 µM (active)
CCn1cc(C(=O)O)c(=O)c2cc(F)c(N3CCNC(C)C3)c(F)c21 (centres undefined),0,
O=c1ccc2ccccc2o1,0,
CNCCCC12CCC(c3ccccc31)c1ccccc12,-5.33,
Oc1c(Cl)cc(Cl)c(Cl)c1Cc1c(O)c(Cl)cc(Cl)c1Cl,,2.71 µM (active)
CNC(=O)c1cc(Oc2ccc(NC(=O)Nc3ccc(Cl)c(C(F)(F)F)c3)c(F)c2)ccn1,,10.8 µM (active)
CCCCCCCCCCCCCC[n+]1ccc(C)cc1,,1.92 µM (active)
COc1cccc2c1C(=O)c1c(O)c3c(c(O)c1C2=O)C[C@@](O)(C(=O)CO)CC3OC1CC(N2CCOC(OC)C2)C(O)C(C)O1 (some centres undefined),,0.108 µM (active)
CN(C)CCOC(c1ccccc1)c1ccc(Br)cc1 (centres undefined),0,
C[C@@H](c1nc(-c2ccc(C#N)cc2)cs1)[C@](O)(Cn1cncn1)c1cc(F)ccc1F,,21.5 µM (active)
Cc1cn([C@H]2C[C@H](N=[N+]=[N-])[C@@H](CO)O2)c(=O)[nH]c1=O,,3.41 µM (active)
COc1cc2nccc(Oc3ccc(NC(=O)C4(C(=O)Nc5ccc(F)cc5)CC4)cc3)c2cc1OC,,21.5 µM (active)
COc1ccc2cc3[n+](cc2c1OC)CCc1cc2c(cc1-3)OCO2,,17.1 µM (active)
CC(=O)N1CCN(c2ccc(OC[C@H]3CO[C@](Cn4ccnc4)(c4ccc(Cl)cc4Cl)O3)cc2)CC1,,19.2 µM (active)
CC[C@@]1(O)C(=O)OCc2c1cc1n(c2=O)Cc2cc3c(CN(C)C)c(O)ccc3nc2-1,,0.383 µM (active)
